Out of some 310,000 compounds screened, about 1,500 (0.48%) were called active.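 Rule for the calls: active = initial fluorescence not abnormally high and integrated response B-score, plate-corrected, over 3 SD above library mean; inactive = the rest.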 The sample as a whole holds a higher share of actives than the screen did. A structure can be active in one record and inactive in another.
The compounds below were run against High affinity choline transporter 1 (Homo sapiens) (UniProt Q9GZV3) (assay: CHT positive allosteric modulators, primary screen, cell-based, membrane potential dye, choline EC20 (AID 488977)). Conditions: CHT-expressing cells, at 10 µM, LV-AA mutant CHT in HEK293 cells; stronger effect = higher value.
Sequence of High affinity choline transporter 1 (Homo sapiens) (Q9GZV3 whole entry, looked up): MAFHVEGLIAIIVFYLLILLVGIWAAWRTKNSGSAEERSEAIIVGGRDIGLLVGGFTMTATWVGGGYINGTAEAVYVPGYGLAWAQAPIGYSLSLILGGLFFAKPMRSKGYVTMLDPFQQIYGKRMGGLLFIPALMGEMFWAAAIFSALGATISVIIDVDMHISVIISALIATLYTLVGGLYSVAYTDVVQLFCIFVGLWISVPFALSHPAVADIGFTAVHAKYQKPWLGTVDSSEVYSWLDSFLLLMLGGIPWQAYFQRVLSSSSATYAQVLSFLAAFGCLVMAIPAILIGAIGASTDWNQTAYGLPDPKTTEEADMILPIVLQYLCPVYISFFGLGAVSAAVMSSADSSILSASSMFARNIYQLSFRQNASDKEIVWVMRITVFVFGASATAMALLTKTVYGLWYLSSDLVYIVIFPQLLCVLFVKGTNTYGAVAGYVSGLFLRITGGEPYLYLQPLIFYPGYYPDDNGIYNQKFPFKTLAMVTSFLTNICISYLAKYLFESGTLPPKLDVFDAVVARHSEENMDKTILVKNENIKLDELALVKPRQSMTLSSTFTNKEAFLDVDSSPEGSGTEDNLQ

B-score, inactive:
Cc1cc(OCC(=O)N(C)c2c(N)n(Cc3ccccc3)c(=O)[nH]c2=O)c(C(C)C)cc1Cl
COC(=O)[C@]1(C)N[C@H](c2ccc(-c3ccc(Cl)c(Cl)c3)cc2)[C@@H]2C(=O)N(C)C(=O)[C@@H]21
CCN(CC(=O)Nc1c(F)cccc1F)C(=O)c1ccc(-c2ccccc2)cc1
CSc1ccccc1NC(=O)c1cnc2sc(C)cn2c1=O
CCN1C(=S)N[C@@H](CCc2ccccc2)[C@H](C(=O)OC)[C@H]1C
O=C1c2ccccc2S(=O)(=O)N1CC(O)Cn1c2ccccc2c2ccccc21 (stereo not given)
Cc1c(CCOC(=O)c2cc([N+](=O)[O-])ccc2Cl)sc[n+]1CCCCS(=O)(=O)[O-]
Cc1cc(/C=N/NC(=O)CC2(C)OCCO2)c(C)n1-c1ccc(Cl)c(Cl)c1
COC(=O)c1cc(OC)c(OC)cc1NC(=O)C1CCCO1 (stereo not given)
CN(C(=O)c1cc2c(=O)n3ccccc3nc2s1)C1CCCCC1
O=C(Cc1ccc(S(=O)(=O)N2CCOCC2)s1)N1CCN(c2ccc(C(F)(F)F)cc2[N+](=O)[O-])CC1
CCOC(=O)c1cnc2sccn2c1=O
c1ccc(C2c3[nH]c4ccccc4c3CCN2Cc2cccn2-c2cccnc2)nc1 (stereo not given)
O=C(Nc1ccc(Cl)cn1)c1cnn2cccnc12
Cc1c(OC(C)C(=O)NCC2CCC(C(=O)O)CC2)ccc2c1oc(=O)c1ccccc12 (stereo not given)
Cc1ccc(CNC(=O)c2cc(-c3ccccc3C)n(CC3CC(c4cccc([N+](=O)[O-])c4)=NO3)n2)cc1 (stereo not given)
Cc1ccc(NC(=O)c2cnc(SCC(=O)NCC3CCCO3)n(C)c2=O)cc1 (stereo not given)
Cc1nnc(SCCCn2c(N3CCCCC3)nc3c2c(=O)[nH]c(=O)n3C)s1
CC(C)Oc1ccc(S(=O)(=O)N2CCOCC2)cc1NC(=O)C1CSC2(C)CCC(=O)N12 (stereo not given)
COc1ccc(C(=O)CN(C(=O)c2ccc(Cl)cc2)N2C(=O)c3ccccc3C2=O)cc1
O=C(c1ccccc1)N1CCN(c2ccc([N+](=O)[O-])c(NCc3ccco3)c2)CC1
CCCCn1c(N)c(N(CCC(C)C)C(=O)c2ccc([N+](=O)[O-])o2)c(=O)[nH]c1=O
CC1CCc2[nH]c3ccc(C(=O)N(C)CC(=O)Nc4cccc(F)c4)cc3c2C1 (stereo not given)
CCOC(=O)C(C)Sc1nc2ccccc2c(=O)n1CC1CCCCC1 (stereo not given)
COc1ccc(S(=O)(=O)N2CCCCCC2)cc1C(=O)N(C)Cc1cccc(OC)c1OC
Cc1ccccc1N1CCN(CCCOc2ccc3c(C)cc(=O)oc3c2)CC1
Cc1cccc(N(Cc2ccccc2)C(=O)c2ccccc2F)c1
Cc1cc(C)c(S(=O)(=O)N2CCCC2CNC(=O)c2ccc3c(c2)OCO3)c(C)c1 (stereo not given)
Cc1ccc(OCCCn2c(=O)oc3ccccc32)cc1
CSc1ccc(/C=N\NC(=O)CC(=O)NC(C)C)cc1
COc1ccccc1-c1nnc(-c2ccc(F)cc2)o1
COc1ccc(C(=O)NCc2cn3ccccc3n2)cc1
Brc1cnc2ccccc2c1N1CCCCC1
O=C(Nc1ncccc1O)c1ccc(S(=O)(=O)N2CCCC2)cc1
COc1ccccc1C1C2=C(COC2=O)Nc2cc3c(cc21)OCO3 (stereo not given)
Cc1onc(-c2ccccc2Cl)c1C(=O)OCc1nnc(-c2ccccc2)o1
Cc1cc(Br)ccc1NC(=O)CN(C)C(=O)CN1C(=O)NC2(CCCC2)C1=O
Fc1ccccc1COc1cccc2cccnc12
O=C1N[C@@H](Cc2ccccc2)C(=O)N2[C@H]1C[C@]1(Br)c3ccccc3N(S(=O)(=O)c3ccccc3)[C@H]21
O=[N+]([O-])c1ncc(Br)cc1Nc1ccccc1
CCCCCCn1cc(C(=O)O)c(=O)c2cc(F)c(N3CCCCC3)cc21
COc1ccc(C(=NN)c2ccc(OC)cc2)cc1
COc1cccc(OCC(=O)Nc2ccccc2C(N)=O)c1
c1ccc(Nc2nc(N3CCOCC3)c3ccccc3n2)cc1
CCN(CC)C(=O)N(CC)Cc1ccccc1
CCn1c(C)cc(=O)cc1-c1ccc(Cl)cc1
COc1ccc(NC(=O)CN(C)C(=O)c2cccc(S(=O)(=O)N3CCN(c4ccccc4)CC3)c2)cc1

B-score, active:
CN(C)/C=C/C(=O)c1cnc2sccn2c1=O 6.34
Cc1c(CCOC(=O)CC23CC4CC(CC(C)(C4)C2)C3)sc[n+]1Cc1ccc([N+](=O)[O-])cc1 8.47
COc1nc(N=C(N)N)nc2c(C)cccc12 8.19
CN1CCN(c2nc(Nc3ccc(O)cc3)nc3ccccc23)CC1 6.97
CCn1cc(S(=O)(=O)c2cccc(C)c2)c(=O)c2cc(F)c(N3CCN(C)CC3)cc21 8.24
COc1ccc(Cn2c(-c3ccc(Cl)cc3)c[n+]3ccccc23)cc1 7.07
Cc1ccc(C(=O)C[n+]2cc(-c3ccccc3)n3c2CCCCC3)cc1 7.44
Cc1nc(N=C(N)N)nc2c(C)cccc12 7.11
CCN1C(=NCCc2cccnc2)N[C@@H](c2ccccc2)[C@H](C(=O)OC)[C@H]1C 6.5
O=[N+]([O-])c1ccc(N2CCNCC2)cc1NCc1cccnc1 6.95
N=c1c2c3c(sc2ncn1CCCN1CCOCC1)CCCCC3 6.58
Nc1scc[n+]1Cc1cccc2cccnc12 6.75

outcome, inactive:
Cc1ccc(C(=O)C[n+]2cc(-c3ccccc3)n3c2CCCCC3)cc1

— PubChem BioAssay AID488977 (Johns Hopkins Ion Channel Center, 2010)
